From PubChem BioAssay
Active and inactive are the calls of the source.

Tests used:
[1] = binders of probe aFSTL3 on microarray, primary screen, stem cell growth factor project, biochemical, small-molecule microarray, fluorescence 635/667 (AID 1064); settings: higher = more signal;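 also: measures binding of the biotinylated anti-FSTL3 antibody to printed compounds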
[2] = binders from COS7 lysate, DM2A8 probe, primary screen, torsin A project, cell lysate, small-molecule microarray, fluorescence 635/667 (AID 1065); settings: higher = more signal, COS7 lysate expressing mutant human TOR1A
[3] = binders of probe aFGF2 on microarray, primary screen, stem cell growth factor project, biochemical, small-molecule microarray, fluorescence 635/667 (AID 1067); settings: higher = more signal;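 also: measures binding of biotinylated aFGF2 protein to printed compounds on slides; z-score merges feature fluorescence and signal-to-noise across triplicate slides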
[4] = binders of probe aFGF10 on microarray, primary screen, stem cell growth factor project, biochemical, small-molecule microarray, fluorescence 635/667 (AID 1071); settings: higher = more signal;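 also: score merges 667 nm spot intensity and signal to noise from triplicate slides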
[5] = biological target: Neurogenic locus notch homolog protein 2 (Homo sapiens) (UniProt Q04721); test: Notch2 binders on small-molecule microarrays, primary screen, biochemical, small-molecule microarray, 635 nm fluorescence, stem cell growth factors (AID 1073); settings: Notch2 binding, higher = more signal
[6] = biological target: Pro-neuregulin-1, membrane-bound isoform (Homo sapiens) (UniProt Q02297); test: NRG1 binders on small-molecule microarrays, primary screen, psychiatric disease protein project, biochemical, small-molecule microarray, fluorescence 635/667 (AID 1075); settings: NRG1 binding, 635 nm fluorescence, higher = more signal;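 also: score combines 667 nm spot fluorescence with signal to noise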
[7] = system: Neuregulin-1 EGF-like domain; test: binders of neuregulin-1 EGF-like domain, primary screen, biochemical, small-molecule microarray, 635 nm fluorescence (AID 1081); settings: small-molecule microarray binding, higher = more signal;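 also: binding of the protein to compounds printed on small-molecule microarray slides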
[8] = FRG1 promoter luciferase signal modulators, primary screen, FRG1 inhibition for FSHD, cell-based, C2C12 myotubes, firefly/Renilla luciferase, luminescence (AID 1084); settings: higher = more signal, called active from +8 up or from −8 down
[9] = binders of probe aFST on microarray, primary screen, stem cell growth factor project, biochemical, small-molecule microarray, fluorescence 635/667 (AID 1086); settings: higher = more signal;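 also: score merges 667 nm fluorescence with signal-to-noise of each printed compound spot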
[10] = binders of probe aHhip on microarray, primary screen, stem cell growth factor project, biochemical, small-molecule microarray, fluorescence 635/667 (AID 1087); settings: higher = more signal;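 also: score merges spot fluorescence at 667nm with spot signal to noise ratio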
[11] = system: PRMT1 (protein arginine N-methyltransferase 1); test: PRMT1 binders on small-molecule microarrays, primary screen, biochemical, small-molecule microarray, 635 nm fluorescence (AID 1088); settings: small-molecule microarray binding, higher = more signal;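 also: binding of Prmt1 protein to compounds spotted on small-molecule microarray slides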
[12] = yeast growth modulation, basal conditions, primary screen, YJM789 clinical isolate, OD600, 24 h (AID 1089);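 also: growth of clinical yeast isolate S. cerevisiae YJM 789 seeded 1000 cells per well; test concentration not given here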; settings: S. cerevisiae YJM789 growth, higher = more signal, called active from +8 up or from −8 down
[13] = fission yeast growth modulation, primary screen, strain 972, OD600, 24 h, no modulator (AID 1090);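 also: basal condition with compound alone and no growth modifier present; test concentration not given here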; settings: S. pombe 972 growth, higher = more signal, called active from +8 up or from −8 down
[14] = S. cerevisiae growth modulation with rapamycin, primary screen, strain BY4716, OD600, 96 h (AID 1091); settings: higher = more signal, called active from +8 up or from −8 down; also: test concentration not given here
[15] = biological target: Torsin-1A-interacting protein 2 (Homo sapiens) (UniProt Q8NFQ8); test: LULL1 binders on small-molecule microarray, primary screen, cell lysate, human LULL1 lysate, 635/667 nm fluorescence (AID 1092); settings: hLULL1 lysate binding, 635 nm fluorescence, higher = more signal;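 also: probe is lysate of COS7 cells overexpressing human LULL1; score merges per-feature 667 nm fluorescence with signal-to-noise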
[16] = E. coli growth modulation, two-sided OD650, primary screen, E. coli filamentation project, strain DRC41, 24 h (AID 1093); settings: OD650, 24 h, higher = more signal, called active from +8 up or from −8 down;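 also: MC1000 strain lacking acrAB efflux and sulA so SOS filamentation is blocked; test concentration not given here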
[17] = small-molecule microarray binders of probe aLefty2, primary screen, biochemical, biotinylated probe, 635/667 nm fluorescence (AID 1094); settings: higher = more signal;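 also: score merges spot fluorescence near 667 nm with spot signal-to-noise ratio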
[18] = system: Noggin (protein binding on small-molecule microarray); test: Noggin binders on small-molecule microarray, primary screen, biochemical, 635/667 nm fluorescence (AID 1095); settings: 635 nm fluorescence, higher = more signal;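 also: score merges 667 nm feature fluorescence with signal to noise over triplicate slides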
[19] = biological target: Neurogenic locus notch homolog protein 3 (Homo sapiens) (UniProt Q9UM47); test: NOTCH3 binders on small-molecule microarray, primary screen, biochemical, 635/667 nm fluorescence (AID 1096); settings: NOTCH3 binding, 635 nm fluorescence, higher = more signal
[20] = small-molecule microarray binders of probe aEGFR, primary screen, biochemical, biotinylated probe, 635/667 nm fluorescence (AID 1097); settings: higher = more signal;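 also: probe is a biotinylated anti-EGFR antibody binding compounds printed on slides; score combines fluorescence near 667 nm and signal to noise of each spot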

Sequence of Neurogenic locus notch homolog protein 3 (Homo sapiens) (Q9UM47 whole entry, looked up): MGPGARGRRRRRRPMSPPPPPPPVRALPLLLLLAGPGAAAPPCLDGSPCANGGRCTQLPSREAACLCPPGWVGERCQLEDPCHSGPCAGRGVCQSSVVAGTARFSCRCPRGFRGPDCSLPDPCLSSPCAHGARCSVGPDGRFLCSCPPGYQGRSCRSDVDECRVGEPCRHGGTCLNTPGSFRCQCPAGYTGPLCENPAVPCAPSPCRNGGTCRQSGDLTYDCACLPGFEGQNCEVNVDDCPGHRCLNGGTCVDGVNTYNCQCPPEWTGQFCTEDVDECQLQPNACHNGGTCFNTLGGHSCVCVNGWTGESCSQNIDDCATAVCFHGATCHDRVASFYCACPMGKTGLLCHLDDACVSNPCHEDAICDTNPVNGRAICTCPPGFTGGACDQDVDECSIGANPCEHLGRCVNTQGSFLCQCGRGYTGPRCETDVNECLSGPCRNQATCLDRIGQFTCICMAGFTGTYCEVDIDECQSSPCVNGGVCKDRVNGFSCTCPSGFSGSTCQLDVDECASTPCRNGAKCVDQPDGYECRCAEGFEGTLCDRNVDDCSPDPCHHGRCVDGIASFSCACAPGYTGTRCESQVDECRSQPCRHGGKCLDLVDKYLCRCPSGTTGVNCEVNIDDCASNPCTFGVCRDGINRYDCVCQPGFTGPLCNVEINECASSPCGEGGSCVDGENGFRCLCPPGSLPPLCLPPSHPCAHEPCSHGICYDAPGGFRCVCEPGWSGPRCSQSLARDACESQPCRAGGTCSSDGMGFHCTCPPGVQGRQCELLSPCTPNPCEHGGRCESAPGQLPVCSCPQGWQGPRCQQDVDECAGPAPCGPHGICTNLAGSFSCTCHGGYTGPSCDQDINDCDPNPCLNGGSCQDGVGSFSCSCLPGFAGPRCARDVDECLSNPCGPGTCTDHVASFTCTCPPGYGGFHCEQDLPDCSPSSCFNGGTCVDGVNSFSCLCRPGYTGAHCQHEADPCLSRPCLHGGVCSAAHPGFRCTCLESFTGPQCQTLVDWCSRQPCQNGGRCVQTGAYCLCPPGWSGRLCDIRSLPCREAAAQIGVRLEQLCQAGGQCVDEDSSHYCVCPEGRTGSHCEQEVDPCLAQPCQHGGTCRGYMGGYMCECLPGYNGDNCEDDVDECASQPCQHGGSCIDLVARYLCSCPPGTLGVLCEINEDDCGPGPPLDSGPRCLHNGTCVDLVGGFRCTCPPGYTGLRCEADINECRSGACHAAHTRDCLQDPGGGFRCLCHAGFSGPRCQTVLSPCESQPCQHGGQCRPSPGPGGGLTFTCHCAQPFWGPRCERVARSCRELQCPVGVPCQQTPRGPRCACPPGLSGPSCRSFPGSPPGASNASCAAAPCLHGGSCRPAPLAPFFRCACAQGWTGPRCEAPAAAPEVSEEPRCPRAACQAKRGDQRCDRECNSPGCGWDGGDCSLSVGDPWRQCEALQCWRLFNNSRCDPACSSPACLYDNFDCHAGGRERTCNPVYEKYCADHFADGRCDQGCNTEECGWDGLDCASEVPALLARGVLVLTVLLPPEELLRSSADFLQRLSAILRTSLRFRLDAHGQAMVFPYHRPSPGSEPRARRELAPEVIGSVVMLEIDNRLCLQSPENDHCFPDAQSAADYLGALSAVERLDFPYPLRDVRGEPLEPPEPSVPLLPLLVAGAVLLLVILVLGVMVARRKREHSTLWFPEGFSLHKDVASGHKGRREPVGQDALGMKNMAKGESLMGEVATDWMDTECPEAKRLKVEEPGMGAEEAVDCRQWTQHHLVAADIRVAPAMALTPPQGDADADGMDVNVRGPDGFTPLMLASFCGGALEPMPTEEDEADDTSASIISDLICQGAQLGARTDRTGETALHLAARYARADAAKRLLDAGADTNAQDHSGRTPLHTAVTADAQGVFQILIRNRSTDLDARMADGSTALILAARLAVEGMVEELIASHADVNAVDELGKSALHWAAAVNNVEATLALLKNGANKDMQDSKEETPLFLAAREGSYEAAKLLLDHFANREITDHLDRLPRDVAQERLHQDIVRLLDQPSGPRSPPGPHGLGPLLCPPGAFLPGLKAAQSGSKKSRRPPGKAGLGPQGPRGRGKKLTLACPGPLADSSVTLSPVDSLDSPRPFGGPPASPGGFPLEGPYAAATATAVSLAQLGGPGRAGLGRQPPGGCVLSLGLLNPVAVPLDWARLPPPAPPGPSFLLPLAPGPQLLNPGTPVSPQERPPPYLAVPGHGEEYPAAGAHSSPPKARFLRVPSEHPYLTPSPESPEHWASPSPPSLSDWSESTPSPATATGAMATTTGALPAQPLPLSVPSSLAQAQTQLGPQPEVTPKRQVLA
Sequence of Neurogenic locus notch homolog protein 2 (Homo sapiens) (Q04721 whole entry, looked up, canonical isoform): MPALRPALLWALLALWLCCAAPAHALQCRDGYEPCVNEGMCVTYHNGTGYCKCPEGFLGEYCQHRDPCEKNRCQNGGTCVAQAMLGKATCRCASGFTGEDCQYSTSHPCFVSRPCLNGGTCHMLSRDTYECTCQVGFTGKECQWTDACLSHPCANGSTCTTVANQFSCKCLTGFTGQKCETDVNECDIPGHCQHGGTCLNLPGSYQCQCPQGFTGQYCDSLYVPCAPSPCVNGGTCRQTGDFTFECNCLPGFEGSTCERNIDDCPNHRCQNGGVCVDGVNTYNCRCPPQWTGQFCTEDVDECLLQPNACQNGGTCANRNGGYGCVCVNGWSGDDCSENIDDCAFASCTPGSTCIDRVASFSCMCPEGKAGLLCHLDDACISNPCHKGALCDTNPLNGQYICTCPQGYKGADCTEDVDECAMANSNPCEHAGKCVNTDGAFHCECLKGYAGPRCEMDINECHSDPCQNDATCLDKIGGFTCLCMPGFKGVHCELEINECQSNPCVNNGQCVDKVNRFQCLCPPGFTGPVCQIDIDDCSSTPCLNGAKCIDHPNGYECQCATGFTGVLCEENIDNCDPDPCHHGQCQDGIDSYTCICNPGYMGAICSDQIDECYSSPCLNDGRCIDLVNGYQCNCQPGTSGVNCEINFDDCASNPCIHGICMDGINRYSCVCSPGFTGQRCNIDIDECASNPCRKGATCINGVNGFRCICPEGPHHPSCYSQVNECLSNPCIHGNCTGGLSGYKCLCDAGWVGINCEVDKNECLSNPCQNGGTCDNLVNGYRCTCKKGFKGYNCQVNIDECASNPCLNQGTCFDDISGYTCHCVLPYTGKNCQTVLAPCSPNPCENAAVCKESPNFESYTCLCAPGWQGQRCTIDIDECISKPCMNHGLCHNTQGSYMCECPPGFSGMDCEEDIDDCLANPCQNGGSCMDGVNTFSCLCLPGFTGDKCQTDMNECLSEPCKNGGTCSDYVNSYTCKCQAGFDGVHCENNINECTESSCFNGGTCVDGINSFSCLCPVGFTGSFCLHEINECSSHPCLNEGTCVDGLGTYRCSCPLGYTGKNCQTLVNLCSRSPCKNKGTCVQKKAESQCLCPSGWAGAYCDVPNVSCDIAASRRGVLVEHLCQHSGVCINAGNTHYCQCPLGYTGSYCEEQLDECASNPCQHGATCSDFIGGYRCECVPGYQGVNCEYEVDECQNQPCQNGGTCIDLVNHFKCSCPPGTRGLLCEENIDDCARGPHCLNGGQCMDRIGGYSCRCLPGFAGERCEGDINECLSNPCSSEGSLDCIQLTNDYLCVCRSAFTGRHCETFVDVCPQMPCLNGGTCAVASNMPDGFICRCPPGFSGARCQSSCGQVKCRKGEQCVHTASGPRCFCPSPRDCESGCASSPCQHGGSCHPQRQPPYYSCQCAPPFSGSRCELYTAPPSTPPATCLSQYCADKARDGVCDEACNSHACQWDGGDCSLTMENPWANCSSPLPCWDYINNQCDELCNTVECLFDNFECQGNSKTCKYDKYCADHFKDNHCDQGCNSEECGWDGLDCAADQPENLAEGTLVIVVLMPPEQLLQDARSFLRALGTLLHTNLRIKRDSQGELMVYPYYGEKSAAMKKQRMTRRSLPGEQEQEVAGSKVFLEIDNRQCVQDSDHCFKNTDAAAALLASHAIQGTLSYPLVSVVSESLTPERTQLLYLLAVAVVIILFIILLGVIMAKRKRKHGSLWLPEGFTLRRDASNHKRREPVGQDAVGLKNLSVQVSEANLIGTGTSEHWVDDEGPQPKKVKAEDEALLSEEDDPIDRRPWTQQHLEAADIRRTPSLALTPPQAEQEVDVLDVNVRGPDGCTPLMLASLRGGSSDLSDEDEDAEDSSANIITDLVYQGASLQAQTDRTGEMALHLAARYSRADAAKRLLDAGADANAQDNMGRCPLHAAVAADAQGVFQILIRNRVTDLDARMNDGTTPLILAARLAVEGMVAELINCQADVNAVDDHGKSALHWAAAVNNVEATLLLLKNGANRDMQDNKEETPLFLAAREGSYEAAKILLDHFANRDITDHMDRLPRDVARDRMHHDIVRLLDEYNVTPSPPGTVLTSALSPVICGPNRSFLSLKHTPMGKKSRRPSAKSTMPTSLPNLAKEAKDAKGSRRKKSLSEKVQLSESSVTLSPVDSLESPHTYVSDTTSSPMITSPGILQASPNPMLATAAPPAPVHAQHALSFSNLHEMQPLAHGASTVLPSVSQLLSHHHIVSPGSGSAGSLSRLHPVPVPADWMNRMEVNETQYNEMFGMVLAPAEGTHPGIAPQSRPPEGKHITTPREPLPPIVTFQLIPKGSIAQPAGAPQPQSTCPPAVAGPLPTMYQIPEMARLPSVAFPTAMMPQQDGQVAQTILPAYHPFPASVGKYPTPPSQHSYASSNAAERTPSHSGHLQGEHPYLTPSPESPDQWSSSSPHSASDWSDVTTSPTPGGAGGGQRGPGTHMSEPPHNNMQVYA

SMILES	composite z-score [1]	composite z-score [2]	composite z-score [3]	composite z-score [4]	composite z-score [5]	composite z-score [6]	composite z-score [7]	z-score [8]	composite z-score [9]	composite z-score [10]	composite z-score [11]	z-score [12]	z-score [13]	z-score [14]	composite z-score [15]	z-score [16]	composite z-score [17]	composite z-score [18]	composite z-score [19]	composite z-score [20]
C=CC[C@]1(C(=O)O)N=C(c2ccc(OCCCO)cc2)O[C@H]1c1ccccc1	1.03	-0.269	-0.0985	-0.2	-0.0704	1.87	1.12	0.197 (inactive)	0.0226	-0.169	0.707	-0.435 (inactive)	-2.83 (inactive)	-1.08 (inactive)	3.29	0.597 (inactive)	-0.0199	-1.1	-0.888	-0.0936
Cc1ccc(S[C@]2(C(=O)NC(C)C)CC(=O)N(C3Cc4ccccc4C3)[C@@H]2c2ccc(CO)cc2)cc1	-0.796	0.172	-0.148	0.301	-0.586	1.42	0.62	-2.74 (inactive)	-0.554	-0.292	1.53	0.106 (inactive)	-1.65 (inactive)	-0.517 (inactive)	2.95	-2.16 (inactive)	-0.222	-0.0057	0.506	-0.308
C#CCNC(/C=C/c1ccccc1)CO (stereo not given)	-0.383	0.329	-0.0973	0.41	0.495	-0.21	-0.0021	-0.156 (inactive)	0.155	-0.0237	0.142	1.11 (inactive)	0.64 (inactive)	1.24 (inactive)	0.0064	-0.852 (inactive)	-0.0668	0.381	0.447	-0.135
CC(C)=C1C(=O)C(c2ccccc2)=C2CN3C(=O)N(CCc4ccccc4)C(=O)[C@]3(Cc3ccccc3)[C@H]21	0.5	-0.463	-0.0612	0.103	-0.272	0.0953	-0.318	0.438 (inactive)	0.0891	-0.112	-0.632	0.637 (inactive)	0.927 (inactive)	0.867 (inactive)	1.15	-0.901 (inactive)	0.213	-0.974	-0.546	-0.138
CC(C)N1CC=CC23O[C@@H]4/C=C\CCCOC(=O)C4[C@H]2C(=O)N(CCCCCO)[C@@H]3C1=O (stereo not given in full)	0.378	2.29	-0.226	-1.52	-2.17	1.16	0.665	0.561 (inactive)	-0.729	0.0176	-2.15	-0.927 (inactive)	-1.16 (inactive)	-0.693 (inactive)	-0.467	1.67 (inactive)	-0.208	-1.65	-1.89	-0.364
CC(C)[Si](OCCCNS(=O)(=O)c1ccc(Br)cc1)(C(C)C)C(C)C	-0.491	0.231	-0.0529	0.962	1.43	0.344	0.468	-3.13 (inactive)	0.623	-0.0645	0.807	-4.21 (inactive)	-3.02 (inactive)	-1.86 (inactive)	0.716	3.1 (inactive)	0.0278	0.578	1.11	0.0298
O=C/C=C/c1ccc(/C=C/c2ccccc2)cc1	1.02	0.107	-0.105	-0.324	-0.429	-0.422	-0.34	3.71 (inactive)	0.204	0.154	-0.742	-2.92 (inactive)	-19.7 (active)	-1.59 (inactive)	-0.917	1.51 (inactive)	0.0262	-0.43	-1.2	-0.225
O=C1C[C@@](C(=O)NC2CC2)(c2ccc([N+](=O)[O-])cc2)[C@@H](c2ccc(CO)cc2I)N1CC12CC3CC(CC(C3)C1)C2	-0.514	-0.407	0.01	0.487	1.05	0.346	1.24	-2.34 (inactive)	0.303	-0.184	1.48	1.82 (inactive)	1.19 (inactive)	5.3 (inactive)	2.96	-1.05 (inactive)	-0.145	1.32	1.07	-0.198
COc1ccc([Si](C)(C)[C@H]2[C@H](CC(=O)N3Cc4ccccc4C[C@H]3CO)O[C@@]3(C(=O)N(Cc4cccc(N5CCOC5=O)c4)c4ccccc43)[C@@H]2C)cc1	0.0766	0.882	-0.128	0.157	0.123	0.676	0.95	-2.72 (inactive)	0.158	-0.264	1.34	-0.541 (inactive)	0.319 (inactive)	0.18 (inactive)	0.662	1.4 (inactive)	0.0939	1.22	0.932	-0.0169
CO[C@H]1COC(=O)[C@H](CCSC)NC(=O)CC=C[C@@H](C)COC(=O)[C@@H](OCc2ccccc2)C=C[C@@H]1C	-0.929	2.45	-0.294	-0.226	-0.206	-0.37	0.782	-0.592 (inactive)	-0.327	-0.0047	1.13	0.891 (inactive)	0.353 (inactive)	0.97 (inactive)	-0.84	0.109 (inactive)	-0.222	1.93	0.13	-0.0131
CO[C@H]1COC(=O)CC=C[C@H](C)[C@@H](OC)COC(=O)[C@H](Cc2ccccc2)NC(=O)CC=C[C@@H]1C	-0.304	1.36	-0.167	-1.09	-1.79	-0.806	-1.09	-1.01 (inactive)	-0.463	0.0524	0.942	0.37 (inactive)	-0.623 (inactive)	0.725 (inactive)	-1.22	-0.145 (inactive)	-0.298	1.68	0.0612	-0.172
O=C1OCC=C[C@H]2OC34C=CCN(Cc5ccccc5)C(=O)[C@H]3N(CCCCCO)C(=O)[C@@H]4[C@@H]12 (stereo not given in full)	1.67	-0.0288	-0.187	-0.179	-1.38	1.13	0.631	0.443 (inactive)	-0.594	-0.216	-0.702	-0.524 (inactive)	-1.06 (inactive)	-0.368 (inactive)	1.06	2.33 (inactive)	0.0282	-1.5	-0.911	-0.358
CN(C)c1ccc(C(O)C2C=CC3C(=O)NC(=O)C3N2Nc2ccc(Cl)cc2Cl)cc1 (stereo not given)	0.649	-0.0467	0.021	0.294	0.879	1.18	1.11	3.74 (inactive)	1.38	0.0677	0.546	-0.298 (inactive)	-1.06 (inactive)	0.789 (inactive)	2.58	-0.617 (inactive)	0.31	-0.163	0.809	-0.125
O=C1C[C@@](C(=O)NCCN2CCOCC2)(c2ccc([N+](=O)[O-])cc2)[C@@H](c2ccc(CO)cc2)N1C1CCCCC1	0.224	0.657	0.11	0.26	0.576	0.548	1.25	0.292 (inactive)	0.133	0.0053	1.55	0.406 (inactive)	-0.824 (inactive)	-0.468 (inactive)	3.07	1.48 (inactive)	0.138	0.515	1.12	0.23
O=C(NCc1ccccc1)[C@@]1(Cc2ccccc2)COC(c2ccc(OCCCO)cc2)=N1	0.618	0.0094	-0.255	0.0532	0.46	1.51	1.19	-3.27 (inactive)	0.792	0.113	1.41	1.51 (inactive)	-1.24 (inactive)	36.4 (active)	3.11	0.624 (inactive)	0.188	-0.629	-0.0046	-0.054
C=CC[C@]1(C(=O)OC)N=C(c2ccc(OCCCO)cc2)O[C@H]1c1ccccc1CN=[N+]=[N-]	2.1	0.164	-0.0004	-0.564	-0.543	0.391	0.863	-1.55 (inactive)	0.629	-0.0994	0.828	-0.664 (inactive)	-2.28 (inactive)	-0.723 (inactive)	1.37	1.37 (inactive)	0.4	-0.101	-0.823	-0.0828
C[C@H]1C2[C@H](Cc3ccccc3)NC(=O)[C@]23C(=O)N[C@H](Cc2ccccc2)C(=O)N[C@@H](Cc2ccccc2)C(=O)NC/C=C\C/C=C/C3[C@@H]2O[C@]12C (stereo not given in full)	-0.446	0.107	-0.147	0.388	0.155	-0.384	-0.199	-0.293 (inactive)	-0.137	0.122	-0.0599	-0.371 (inactive)	-0.246 (inactive)	-0.639 (inactive)	0.168	1.25 (inactive)	-0.0882	-0.152	0.367	-0.113
CCCC/C=C/[C@H]([C@@H](O)Cc1ccccc1)N(CC#Cc1ccccc1)Cc1ccccc1Br	1.22	-0.37	-0.21	-1.17	-0.749	-0.169	-0.291	-0.506 (inactive)	-0.74	-0.584	-0.439	0.933 (inactive)	-0.972 (inactive)	0.0956 (inactive)	-0.0817	2.92 (inactive)	0.0735	-2.07	-1.4	-0.428
C=CCOC(=O)[C@@H]1[C@H]2C(=O)O[C@H](c3ccccc3)[C@H](c3ccccc3)N2[C@H](c2ccc(OCCOC(=O)[C@H]3C[C@H]4C(=O)N5CCC[C@H]5C(=O)N4[C@H]3c3ccc(O)cc3)cc2)[C@@]12C(=O)Nc1ccccc12	-0.536	0.774	-0.0169	0.691	0.742	0.968	1.3	-0.619 (inactive)	-0.0007	-0.0994	1.51	-0.0259 (inactive)	-0.766 (inactive)	2.42 (inactive)	1.44	2.52 (inactive)	0.239	0.684	0.695	0.0459
COC(=O)Cn1c(C(=O)N2CCCC2)cc2c1C[C@H]1CN(C(=O)c3ccccc3)[C@@](Cc3ccccc3)(C(=O)OC)[C@@H]21	0.0841	-0.0841	0.0915	0.381	1.56	1.96	1.17	1.07 (inactive)	0.76	-0.119	-0.257	0.316 (inactive)	1.23 (inactive)	0.651 (inactive)	2.52	0.214 (inactive)	0.302	-0.455	0.74	0.168
